Shown are actives, neighbours in structure and some others; about 8.9% of the full set was active somewhere.
D3 antag: antagonists of human D3 dopamine receptor | D3R cells, DiscoveRx beta-arrestin luminescence, antagonist mode; hits give low values | max response, negative = inhibition, % | AID 652054 | 2.5% of 360,000 active; in the data active = max response below about -50%; inconclusive = no clear call, values can overlap the other calls
Target sequence (P35462 whole entry, looked up): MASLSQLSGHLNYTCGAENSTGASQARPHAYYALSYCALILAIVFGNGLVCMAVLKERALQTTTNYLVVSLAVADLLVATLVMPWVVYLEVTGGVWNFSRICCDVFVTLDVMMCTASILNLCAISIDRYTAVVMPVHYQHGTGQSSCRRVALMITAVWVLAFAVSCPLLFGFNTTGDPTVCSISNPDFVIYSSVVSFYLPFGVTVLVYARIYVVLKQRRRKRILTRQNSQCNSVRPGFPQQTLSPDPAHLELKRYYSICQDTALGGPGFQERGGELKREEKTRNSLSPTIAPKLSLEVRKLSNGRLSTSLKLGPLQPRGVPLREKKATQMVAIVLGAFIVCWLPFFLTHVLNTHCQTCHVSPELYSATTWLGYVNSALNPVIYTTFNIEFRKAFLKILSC
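Cells expressing the human receptor were seeded at 1500 cells/well, incubated overnight at 37 degrees C in 5% CO2, then exposed to library compounds with dopamine controls for 90 minutes at 37 degrees C before luminescent detection.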
KB-3-1 cytotox: kills parental KB-3-1 adenocarcinoma cells | KB-3-1 viability, CellTiter-Glo ATP luminescence, 72 h | Potency, µM (highest dose often 46.1 µM), actives largely listed as cytotoxic | 1.4% of 400,000 active | AID 1347075; note: nearly all actives have a fitted effect of over 60% in size
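Cytotoxicity in the drug-sensitive parental line KB-3-1 was scored as loss of CellTiter-Glo luminescence following 72 h incubation with compound. Values come from curve fitting of normalized concentration-response data.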
KB-V1 MDR tox: KB-V1 MDR subline cytotoxicity | KB-V1 MDR cells viability, CellTiter-Glo, 72 h | Potency, µM (highest dose often 46.1 µM), usual class: cytotoxic | 3.4% of 400,000 active | AID 1347076; note: nearly all actives have a fitted effect of over 60% in size
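In this primary screen, KB-V1 cells overexpressing P-gp are incubated with library compounds (lowest to highest concentration) for 72 h at 37 degrees C before a luminescent ATP viability read.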
DRD3 agonist: D3 dopamine receptor (human) agonism | P35462 | D3R DiscoveRx beta-arrestin cells, luminescence, 90 min | max activation, % | 0.58% of 410,000 active; in the data active = max activation above about 30%
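Agonist mode: compounds and dopamine controls were applied to plated cells for 90 min at 37 degrees C after an overnight attachment at 1500 cells/well. Luminescent read-out followed 30 - 60 minutes at room temperature with DiscoveRx detection reagent.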
SW480 rereplic: inducers of DNA re-replication in SW480 colon cancer cells; 1.8% of 340,000 active; Potency, µM (doses to about 46.1 µM), most hits filed as activators; AID 624297; SW480 DNA re-replication, Hoechst DNA content imaging, 48 h; note: nearly all actives have a fitted effect of over 55% in size
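Image-based DNA-content assay: after two days of treatment, nuclei were labelled with the DNA dye Hoechst and imaged, and hits were compounds raising the count of nuclei showing high fluorescence intensity.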
MCF10A rerep: induces DNA re-replication in MCF 10a normal breast cells. 2.9% of 350,000 active. Potency, µM (titrated, usually from 46.1 µM), hits mostly activators. MCF 10A DNA re-replication, Hoechst nuclear intensity, 48 h; note: nearly all actives have a fitted effect of over 50% in size
Large screens that a line does not name were inactive; ! = not confirmed by another sample. Unless noted, calls come from the whole dose curve; as a rule, active = well fitted curve in the direction sought with a large enough effect; inconclusive = small, poorly fitted or top-dose-only effect, or another doubt; inactive = no such curve, though single readings can be large; an effect the other way counts as inactive or inconclusive.

COCCCNC(=O)CCSc1ccc(Cl)cc1	none
CN1CCN(C(c2ccc(Br)cc2)c2cc(Cl)c3cccnc3c2O)CC1 (stereo not drawn)	D3 antag -76, KB-3-1 cytotox inconclusive, SW480 rereplic inconclusive, MCF10A rerep inconclusive
CCc1ccc(C2=CC(c3cccc(C)c3)n3c(nc4ccccc43)N2)cc1 (stereo not drawn)	none (no result: D3 antag, SW480 rereplic, MCF10A rerep)
Cc1ccc2nc(-c3ccncc3)cc(-c3ccccc3)c2c1	DRD3 agonist 56.6, SW480 rereplic inconclusive, MCF10A rerep inconclusive
Cc1csc(NC(=O)CSc2nc(C(C)C)nc3ccccc23)n1	KB-3-1 cytotox inconclusive, KB-V1 MDR tox 15µM, MCF10A rerep 18µM
N#Cc1cc2c(nc1SCc1ccccc1)CCCCC2	none
O=C(Nc1ccc([N+](=O)[O-])cc1)C(Cc1ccccc1)N1C(=O)c2cccc3cccc(c23)C1=O (stereo not drawn)	KB-3-1 cytotox inconclusive, KB-V1 MDR tox inconclusive, SW480 rereplic 18.4µM, MCF10A rerep 11.6µM
COC(=O)[C@]12CCCCC=C1N(CCc1ccc(OC)c(OC)c1)C(=O)[C@H](CC(=O)NCc1ccc(OC)c(OC)c1)C2	none (no result: SW480 rereplic, MCF10A rerep)
Cc1cc2c(cc1S(=O)(=O)C(C)CC(=O)NC1CCC(C)CC1)OCC(=O)N2 (stereo not drawn)	none (no result: D3 antag, SW480 rereplic, MCF10A rerep)
Cc1cc(C)cc(-n2ncc3c2CCCC3NC(=O)CCN2Cc3ccccc3C2=O)c1 (stereo not drawn)	none
CCC(C)NC(=O)CCC(=O)Nc1ccc2nc(N3CC(C)CC(C)C3)cc(C)c2c1 (stereo not drawn)	SW480 rereplic inconclusive, MCF10A rerep 20.6µM
CCCC(C(=O)NC1CCCC1)N(C(=O)Cn1nnc(-c2ccc(C)o2)n1)C1CCCC1 (stereo not drawn)	KB-V1 MDR tox 4.11µM, SW480 rereplic inconclusive
CC(/C=C/c1ccc(N(C)C)cc1)=N\N=C1\NC(=O)CC(C(=O)Nc2ccccc2)S1 (stereo not drawn)	SW480 rereplic inconclusive, MCF10A rerep 12µM
Cc1nc(N/N=C/c2ccc(O)cc2O)cc(N2CCOCC2)n1	KB-3-1 cytotox inconclusive, KB-V1 MDR tox inconclusive, SW480 rereplic inconclusive, MCF10A rerep inconclusive
CCOc1ccc(-n2nc(CO)c(C(=O)NCCCc3ccccc3)n2)cc1	none (no result: D3 antag, KB-3-1 cytotox, KB-V1 MDR tox, SW480 rereplic, MCF10A rerep)
Cc1ccc(NC(=O)Cn2nnc(-c3nc(-c4ccc(Cl)cc4)no3)c2N)cc1C	none (no result: D3 antag, KB-3-1 cytotox, KB-V1 MDR tox, SW480 rereplic, MCF10A rerep)
CC(=O)Nc1c(S(=O)(=O)c2ccccc2)c2nc3ccccc3nc2n1Cc1ccccc1	none
NC(=O)NC(Cc1ccccc1)C(=O)N1CCN(S(=O)(=O)c2ccc(Cl)cc2)CC1 (stereo not drawn)	D3 antag -68
Cc1ccc(/C=N/NC(=O)c2ccc(NC(=O)c3ccccc3Cl)cc2)o1	KB-3-1 cytotox inconclusive
CN(C)C(=O)c1cccc(-c2cccc(-c3nc(C(=O)NCc4ccccc4)cc4c3[C@@H](CCO)N(S(=O)C(C)(C)C)C4)c2)c1 (stereo partly drawn)	KB-3-1 cytotox inconclusive (no result: SW480 rereplic, MCF10A rerep)
c1ccc2c(NCCc3c[nH]c4ccccc34)c3ccccc3nc2c1	D3 antag inconclusive
O=S(=O)(c1ccc(F)cc1)N1CCC(N2CCCCCC2)CC1	D3 antag -50.1
Cc1ccc(NC(=S)NNc2ncc(C(F)(F)F)cc2Cl)c(C)c1	D3 antag -53
CC1CC(=S)Nc2ccccc2S1 (stereo not drawn)	D3 antag -77
COc1ccc(-c2n[nH]c(C(F)(F)F)c2-c2cc3ccccc3o2)c(O)c1	KB-V1 MDR tox 18µM
CCOC(=O)[C@@H](C)N(Cc1ccc(OC)cc1)S(=O)(=O)N(Cc1ccccc1)[C@H](C(=O)OC)C(C)C	KB-3-1 cytotox inconclusive, KB-V1 MDR tox 9.2µM!, MCF10A rerep inconclusive
O=C(Nc1nc(-c2ccccc2)cs1)c1ccccc1NS(=O)(=O)c1ccc(F)cc1	KB-3-1 cytotox 6.5µM, KB-V1 MDR tox 16µM, MCF10A rerep 16µM
COc1ccc(CCNc2nc(=S)[nH]c3cc(OC)c(OC)cc23)cc1OC	none
COc1ccccc1C1CCN(Cc2ccccc2)CC1	D3 antag -116, MCF10A rerep inconclusive
COc1ccc(C2=Nc3ccc(C)cc3C(c3ccccc3)N2CC(=O)NN)cc1 (stereo not drawn)	D3 antag -105.2
Cc1cc(C)c(S(=O)(=O)Nc2ccccc2)c(C)c1	KB-V1 MDR tox 18µM

Compound activity: PubChem BioAssay, National Center for Advancing Translational Sciences (NCATS)
